From PubChem BioAssay
Hits are enriched below; roughly 2.2% of the tested compounds scored in any of these assays.
NPR2 activator = GC-B (human) receptor activation. 0.11% of 370,000 active. HEK293-GC-B cells, CNP EC30, cGMP TR-FRET; 0% at EC30 CNP, 100% saturating CNP. P20594. activation, % at 10 µM;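 active = activation at 10 µM reaching about 35% in either raw or pattern-adjusted values, limit read from the data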
GC-A act = GC-A (human) enzyme activation | HEK293 GC-A cells, cGMP TR-FRET, EC30 ANP; 0% at EC30 ANP, 100% saturating ANP | AID 1671463 | 0.14% of 370,000 active | activation, % at 10 µM; in the data active = activation above about 40%
ADAM10 inh = inhibitors of human ADAM10 | O14672 | recombinant ADAM10, EDANS/DABCYL FRET peptide cleavage, 3 h | inhibition, % at 7 µM | 0.62% of 370,000 active;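 active = inhibition above a per-campaign cutoff equal to the mean of compounds falling between control-based bounds plus 3 SD, cut at about 20% in these data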;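 also: 0% = DMSO wells while the 100% control is not disclosed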
proKLK7 act = activates the human kallikrein-7 zymogen. P49862. purified proKLK7, EDANS-DABCYL substrate fluorescence; 100% is mature enzyme control, 0% vehicle. activation, % at 7 µM. 0.9% of 370,000 active;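 active = activation above the mean of all tested compounds plus 3 SD, computed per campaign excluding outliers beyond control limits, cut at about 13% in these data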
ADAM17 inh = ADAM17 inhibition, QFRET primary screen. recombinant ADAM17, EDANS/DABCYL FRET peptide cleavage. 0.83% of 370,000 active. inhibition, % at 6.95 µM. P78536;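 active = inhibition above the mean of compounds lying between control limits plus 3 SD, set per campaign, cut at about 8.5% in these data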;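 also: 0% = DMSO-only wells as the low control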
Target sequence (P78536 215-824 limits assumed): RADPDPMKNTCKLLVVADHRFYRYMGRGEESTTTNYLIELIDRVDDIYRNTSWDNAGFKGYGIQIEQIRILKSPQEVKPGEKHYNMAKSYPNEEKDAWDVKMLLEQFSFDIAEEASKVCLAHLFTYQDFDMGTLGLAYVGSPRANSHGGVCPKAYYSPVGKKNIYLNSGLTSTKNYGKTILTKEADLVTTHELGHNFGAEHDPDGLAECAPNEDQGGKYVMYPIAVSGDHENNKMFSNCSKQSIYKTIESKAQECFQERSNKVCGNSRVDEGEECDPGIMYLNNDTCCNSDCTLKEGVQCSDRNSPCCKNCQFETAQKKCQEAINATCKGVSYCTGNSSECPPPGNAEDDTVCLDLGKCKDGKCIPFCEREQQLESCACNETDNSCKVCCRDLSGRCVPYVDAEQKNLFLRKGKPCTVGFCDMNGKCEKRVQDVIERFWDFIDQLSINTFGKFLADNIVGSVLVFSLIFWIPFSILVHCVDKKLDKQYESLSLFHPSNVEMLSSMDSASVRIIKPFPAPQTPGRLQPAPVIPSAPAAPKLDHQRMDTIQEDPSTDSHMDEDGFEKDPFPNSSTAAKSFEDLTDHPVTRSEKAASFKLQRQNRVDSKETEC
KLK7 act conf = proKLK7 activation, confirmation | activation, % at 7 µM | AID 686949 | purified proKLK7, EDANS-DABCYL substrate fluorescence; scaled: vehicle 0, mature enzyme 100 | shares compounds with proKLK7 act | 68% of 3,200 active;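 active = activation, as change over the incubation, above the mean of all tested compounds plus 3 SD, cut at about 13% in these data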
EDANS interfere = optically interferes with EDANS-DABCYL signal, flagging KLK7 hits; 80% of 3,200 active; AID 686952; EDANS-DABCYL substrate fluorescence interference, no enzyme, 4 h; solvent 0%, active enzyme control 100%; activation, % at 7 µM; shares compounds with proKLK7 act;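 active = activation above the all-compound mean plus 3 SD, ignoring values outside control-based bounds, cut at about 4.8% in these data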;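 also: value is the 4 h activation minus the activation read at time zero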
An asterisk follows results filed as active.

Screening COc1cccc(CN(C)Cc2cc(=O)oc3cc(O)c(Cl)cc23)c1 returned NPR2 activator 2.0, GC-A act 5.6, ADAM10 inh inactive, proKLK7 act 37.7*, ADAM17 inh inactive, KLK7 act conf 27.9* and EDANS interfere 36.8*.
Screening COc1ccc2c(c1)c1ncn(CCN3CCNCC3)c(=O)c1n2C returned NPR2 activator 0.1, GC-A act 0.2, ADAM10 inh inactive, proKLK7 act 25.2*, ADAM17 inh -438.3, KLK7 act conf 17.8* and EDANS interfere 16.9*.
`COc1cc(/C=C/C(=O)Nc2ccncc2)cc(OC)c1OC` gave NPR2 activator 5.1, GC-A act 2.6, ADAM10 inh -390.1, proKLK7 act 28.5*, ADAM17 inh -129.4, KLK7 act conf 8.5 and EDANS interfere 18.4*.
`Cc1ccc(C)c(C2NC(=O)c3ccccc3N2)c1` (configuration not stated) gave NPR2 activator -3.4, GC-A act 0.1, ADAM10 inh inactive, proKLK7 act 36.2*, ADAM17 inh -398.3, KLK7 act conf 23.6* and EDANS interfere 20.6*.
CN(Cc1ccc(F)cc1)C(=O)c1cccc(NS(=O)(=O)c2ccccc2)c1 was read as NPR2 activator 1.9, GC-A act 3.3, ADAM10 inh -7.0, proKLK7 act 0.7 and ADAM17 inh -3.9.
Screening COc1cccc(CN(C)Cc2cc(=O)oc3c(C)c(C)ccc23)c1 returned NPR2 activator 4.1, GC-A act 5.3, ADAM10 inh 0.2, proKLK7 act 0.5 and ADAM17 inh -0.7.
For O=c1oc2c(CN3CCOCC3)c(O)c(Cl)cc2c2c1CCCC2 the results were NPR2 activator 0.2, GC-A act -2.3, ADAM10 inh inactive, proKLK7 act 53.2*, ADAM17 inh inactive, KLK7 act conf 65.9* and EDANS interfere 67.4*.
Screening CC(C)CN1C(=O)[C@@]2(CC(=O)N(C)C2c2ccccc2)c2cc(-n3cc(CO)nn3)ccc21 (some centres not stated) returned NPR2 activator 3.5, GC-A act 3.2, ADAM10 inh 3.4, proKLK7 act 0.0 and ADAM17 inh 3.4.
CCN1CCCC1CN=Cc1c(O)n(-c2ccccc2)c(=O)c2ccccc12 (configuration not stated) was read as NPR2 activator -1.7, GC-A act -2.3, ADAM10 inh -279.1, proKLK7 act 16.0*, ADAM17 inh -69.5, KLK7 act conf 16.2* and EDANS interfere 18.4*.
`Cc1cc(C)c2oc(=O)cc(CN3CCCCC3)c2c1` gave NPR2 activator -2.9, GC-A act 0.9, ADAM10 inh -1.8, proKLK7 act 0.3 and ADAM17 inh -3.2.
CCOC(=O)c1nn(-c2ccc(F)cc2)c2nc(-c3ccccc3)c(C#N)c(=O)n12 was read as NPR2 activator 2.5, GC-A act 6.3, ADAM10 inh -416.3, proKLK7 act 40.1*, ADAM17 inh -135.0, KLK7 act conf 138.2* and EDANS interfere 146.4*.
CCOC(=O)N1C(=O)C[C@](Sc2ccc(OC)cc2)(C(=O)N2CCN(c3ncccn3)CC2)[C@H]1c1ccc(OC)cc1 was read as NPR2 activator -6.6, GC-A act -1.2, ADAM10 inh -3.6, proKLK7 act 0.5 and ADAM17 inh -3.3.
For COC(=O)[C@]12C[C@H](CC(=O)NCc3ccc(C)o3)C(=O)N(CCC3=CCCCC3)C1=C[C@H](C(C)C)O[C@@H]2C1CC1 the results were NPR2 activator -2.5, GC-A act -1.6, ADAM10 inh 5.0, proKLK7 act 0.6 and ADAM17 inh -0.4.
Cc1ccc(-c2cc(C(=O)NN3CCOCC3)c3cc(Br)ccc3n2)o1 was read as NPR2 activator -2.3, GC-A act 0.8, ADAM10 inh -351.1, proKLK7 act 51.9*, ADAM17 inh -116.0, KLK7 act conf -185.4 and EDANS interfere -136.7.
Cn1c2ccsc2c2ncn(Cc3ccccc3F)c(=O)c21 was read as NPR2 activator -6.0, GC-A act 0.3, ADAM10 inh inactive, proKLK7 act 65.4*, ADAM17 inh inactive, KLK7 act conf 65.0* and EDANS interfere 62.3*.
`CCNC(=O)COC(=O)c1cc(-c2ccco2)nc2ccccc12` gave NPR2 activator 4.0, GC-A act 1.7, ADAM10 inh -455.5, proKLK7 act 120.7*, ADAM17 inh -156.5, KLK7 act conf 16.5* and EDANS interfere 18.5*.
COc1cc(C2Nc3ccc4ccccc4c3C3=C2C(=O)CC(C)(C)C3)ccc1OC(C)C(=O)O (configuration not stated) was read as NPR2 activator 3.5, GC-A act 4.0, ADAM10 inh inactive, proKLK7 act 24.1*, ADAM17 inh inactive, KLK7 act conf 0.0 and EDANS interfere 12.7*.
For CCOC(=O)CC[C@H]1CC[C@]2(CCCN(C(=O)c3ccc4ccccc4n3)C2)O1 the results were NPR2 activator 0.7, GC-A act 1.5, ADAM10 inh -4.0, proKLK7 act -0.3 and ADAM17 inh -3.4.
For O=C(CN(CCc1ccccc1)S(=O)(=O)c1ccc(F)cc1)N1CCOCC1 the results were NPR2 activator -4.9, GC-A act 0.7, ADAM10 inh -6.7, proKLK7 act -0.1 and ADAM17 inh -1.2.
`COc1ccc(/C=C/C(=O)NC(=S)Nc2ccc(S(N)(=O)=O)cc2)cc1OC` gave NPR2 activator 0.4, GC-A act -4.9, ADAM10 inh -21.3, proKLK7 act 19.3*, ADAM17 inh -11.2, KLK7 act conf 12.8* and EDANS interfere 17.2*.
Screening Cc1ccc2cc3cc(C(=O)NCCCN4CCCC4=O)oc3nc2c1 returned NPR2 activator -4.9, GC-A act 0.4, ADAM10 inh inactive, proKLK7 act 17.4*, ADAM17 inh inactive, KLK7 act conf 8.7 and EDANS interfere 7.5*.
Screening O=C(c1cc2c(=O)n3ccccc3nc2s1)N1CCN(Cc2ccccc2)CC1 returned NPR2 activator -0.9, GC-A act 0.9, ADAM10 inh inactive, proKLK7 act 25.1*, ADAM17 inh inactive, KLK7 act conf -76.2 and EDANS interfere -92.6.
Cc1ccc(S(=O)(=O)N2CCC(C(=O)OC(C)C(=O)NC3CCCCC3C)CC2)cc1C (configuration not stated) was read as NPR2 activator 2.6, GC-A act -3.7, ADAM10 inh 2.5, proKLK7 act 0.3 and ADAM17 inh -1.2.
